The results in this text go back to PubChem BioAssay (EPA / NIEHS).

The structures appear in SMILES notation. Calls of active or inactive are those of the source. How the source made its calls: active means hit-call score of the fitted dose curve at least 0.9, where 1 is the maximum; inactive means score below 0.9.

Common to all, as to settings: mRNA level, 48 h; actives raise or lower the signal
Read-out in experiment [1]: Broad substrate specificity ATP-binding cassette transporter ABCG2 (Homo sapiens) (UniProt Q9UNQ0)
As to the kind of experiment: LTEA_HepaRG_ABCG2: Life Technologies and Expression Analysis (LTEA) Assay for ABC Transporter (ABCG2) using HepaRG (AID 2283465). An outline of the steps: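 Read-out is ABCG2 mRNA induction or loss quantified by qRT-PCR after 48 h chemical treatment of human HepaRG cells, normalized to three housekeeping genes. Concentrations reached 100 uM top in half-log steps; fitting was bidirectional against 0.5% DMSO.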

Read-out in experiment [2]: ATP-citrate lyase (ACLY), ACLY (gene 47)
As to the kind of experiment: LTEA_HepaRG_ACLY: Life Technologies and Expression Analysis (LTEA) Assay for ATP-citrate lyase (ACLY) using HepaRG (AID 2283466). An outline of the steps:
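HepaRG, 48 h exposure, 8-pt half-log dilutions (top 100 uM), 0.5% DMSO. Readout: ACLY mRNA, TaqMan qRT-PCR, housekeeping-normalized (ACTB/GAPDH/POLR2A). Bidirectional curve fit vs DMSO.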

Read-out in experiment [3]: Peroxisomal acyl-coenzyme A oxidase 1 (ACOX1) gene, ACOX1 (gene 51)
As to the kind of experiment: LTEA_HepaRG_ACOX1: Life Technologies and Expression Analysis (LTEA) Assay for Peroxisomal acyl-coenzyme A oxidase 1 (ACOX1) gene using HepaRG (AID 2283467). The gist of the method: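 Measured by qRT-PCR against three housekeeping genes: ACOX1 transcript change in human HepaRG cells after 48 h dosing. Concentrations ran up to 100 uM in half-log steps. Curves were fitted bidirectionally relative to 0.5% DMSO.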

Read-out in experiment [4]: Alkaline Phosphatase, Placental (ALPP) gene, ALPP (gene 250)
As to the kind of experiment: LTEA_HepaRG_ALPP: Life Technologies and Expression Analysis (LTEA) Assay for Alkaline Phosphatase, Placental (ALPP) gene using HepaRG (AID 2283468). An outline of the steps:
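qRT-PCR readout of ALPP mRNA (Fluidigm TaqMan), normalized to ACTB/GAPDH/POLR2A, after 48 h chemical exposure of HepaRG cells; 8-point half-log series, top 100 uM, 0.5% DMSO vehicle. Bidirectional curve fit versus DMSO baseline.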

Read-out in experiment [5]: Bcl-2 (BAD) gene, BAD (gene 572)
Kind of experiment: LTEA_HepaRG_BAD: Life Technologies and Expression Analysis (LTEA) Assay for Bcl-2 (BAD) gene using HepaRG (AID 2283469). The gist of the method:
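BAD transcript change, measured by qRT-PCR against three housekeeping genes and fitted in both directions relative to 0.5% DMSO, after 48 h chemical treatment of human HepaRG liver cells at concentrations up to 100 uM.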

Read-out in experiment [6]: Bcl-2 (BAX) gene, BAX (gene 581)
As to the kind of experiment: LTEA_HepaRG_BAX: Life Technologies and Expression Analysis (LTEA) Assay for Bcl-2 (BAX) gene using HepaRG (AID 2283470). The gist of the method:
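Concentration-response endpoint fitted in both directions relative to 0.5% DMSO vehicle. Human HepaRG cultures receive test chemicals for 48 h at up to 100 uM; BAX mRNA is quantified by qRT-PCR against housekeeping genes.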

Read-out in experiment [7]: adenosine kinase (ADK) gene, ADK (gene 132)
Kind of experiment: LTEA_HepaRG_ADK: Life Technologies and Expression Analysis (LTEA) Assay for adenosine kinase (ADK) gene using HepaRG (AID 2283471). The gist of the method: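 Differentiated HepaRG cells dosed 48 h in serum-free induction medium, 0.5% DMSO vehicle, eight half-log concentrations from 100 uM, in duplicate. ADK mRNA by TaqMan qRT-PCR normalised to ACTB, GAPDH, POLR2A; bidirectional fit versus DMSO.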

Read-out in experiment [8]: Alpha-fetoprotein (AFP) gene, AFP (gene 174)
Kind of experiment: LTEA_HepaRG_AFP: Life Technologies and Expression Analysis (LTEA) Assay for Alpha-fetoprotein (AFP) gene using HepaRG (AID 2283472). An outline of the steps: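 After a 48 h plating period, cells are moved to serum-free induction medium and dosed in duplicate (100 uM maximum, half-log dilutions, 0.5% DMSO) for another 48 h. Total RNA goes to TaqMan qRT-PCR; AFP signal is housekeeping-normalized.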

Read-out in another experiment: BCL2L11 (gene 10018)
Kind of experiment: LTEA_HepaRG_BCL2L11: Life Technologies and Expression Analysis (LTEA) Assay for Bcl-2 (BCL2L11) gene using HepaRG (AID 2283473). The gist of the method:
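HepaRG, 48 h exposure, 8-pt half-log series from 100 uM in 0.5% DMSO, duplicates; qRT-PCR (Fluidigm TaqMan) for BCL2L11, housekeeping-normalized; bidirectional curve fit relative to DMSO baseline.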

Read-out in experiment [9]: Apolipoprotein A-V (APOA5) gene, APOA5 (gene 116519)
Kind of experiment: LTEA_HepaRG_APOA5: Life Technologies and Expression Analysis (LTEA) Assay for Apolipoprotein A-V (APOA5) gene using HepaRG (AID 2283474). An outline of the steps: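 HepaRG, 48 h chemical exposure in serum-free induction medium, 8-pt half-log series (top 100 uM), 0.5% DMSO vehicle, duplicates. Readout: APOA5 mRNA by qRT-PCR, housekeeping-normalized; bidirectional fit vs DMSO baseline.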

Read-out in experiment [10]: Apoptosis regulator Bcl-2 (Homo sapiens) (UniProt P10415)
Kind of experiment: LTEA_HepaRG_BCL2: Life Technologies and Expression Analysis (LTEA) Assay for Bcl-2 gene using HepaRG (AID 2283475). The gist of the method:
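Expression change of BCL2 mRNA in HepaRG after 48 h dosing, quantified by TaqMan qRT-PCR against three endogenous controls. Concentration-response used eight points up to 100 uM, vehicle 0.5% DMSO.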

Read-out in experiment [11]: Bcl-2 (BID) gene, BID (gene 637)
Kind of experiment: LTEA_HepaRG_BID: Life Technologies and Expression Analysis (LTEA) Assay for Bcl-2 (BID) gene using HepaRG (AID 2283476). The gist of the method: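 Gain or loss of BID expression is fitted relative to 0.5% DMSO vehicle. Human HepaRG liver cells received a 48 h chemical exposure over an eight-point concentration range.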

Read-out in the next experiment: Caspase-3 (Homo sapiens) (UniProt P42574)
Kind of experiment: LTEA_HepaRG_CASP3: Life Technologies and Expression Analysis (LTEA) Assay for cysteine-aspartic acid protease (CASP3) using HepaRG (AID 2283477). An outline of the steps:
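HepaRG, 48 h exposure, 8 conc. (top 100 uM, half-log steps, duplicate), 0.5% DMSO vehicle; qRT-PCR of CASP3 transcript, housekeeping-normalised (ACTB/GAPDH/POLR2A); bidirectional curve fit vs DMSO baseline.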

Read-out in experiment [12]: Cytochrome P450 (CYP24A1), CYP24A1 (gene 1591)
As to the kind of experiment: LTEA_HepaRG_CYP24A1: Life Technologies and Expression Analysis (LTEA) Assay for Cytochrome P450 (CYP24A1) using HepaRG (AID 2283478). The gist of the method:
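qRT-PCR read-out: CYP24A1 transcript levels normalized to three housekeeping genes, bidirectional curve fits against 0.5% DMSO baseline. Human HepaRG cells treated 48 h with chemicals at eight concentrations from 100 uM in half-log steps.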

Read-out in experiment [13]: Cytochrome P450 (CYP1A2), CYP1A2 (gene 1544)
As to the kind of experiment: LTEA_HepaRG_CYP1A2: Life Technologies and Expression Analysis (LTEA) Assay for Cytochrome P450 (CYP1A2) using HepaRG (AID 2283479). The gist of the method:
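HepaRG, 48 h exposure, top 100 uM, half-log 8-pt, 0.5% DMSO vehicle, duplicates. Readout: TaqMan qRT-PCR of CYP1A2 mRNA, housekeeping-normalized (ACTB/GAPDH/POLR2A). Gain/loss fit relative to DMSO baseline.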

Read-out in experiment [14]: cysteine-aspartic acid protease (CASP8), CASP8 (gene 841)
As to the kind of experiment: LTEA_HepaRG_CASP8: Life Technologies and Expression Analysis (LTEA) Assay for cysteine-aspartic acid protease (CASP8) using HepaRG (AID 2283480). An outline of the steps:
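HepaRG, 48 h exposure, duplicate wells; 8 conc, half-log from 100 uM, 0.5% DMSO. Serum-free induction medium. CASP8 mRNA by TaqMan qRT-PCR, norm. ACTB/GAPDH/POLR2A; gain/loss fitted vs DMSO.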

Read-out in experiment [15]: Cytochrome P450 (CYP2B6), CYP2B6 (gene 1555)
Kind of experiment: LTEA_HepaRG_CYP2B6: Life Technologies and Expression Analysis (LTEA) Assay for Cytochrome P450 (CYP2B6) using HepaRG (AID 2283481). An outline of the steps: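 Read-out is CYP2B6 mRNA by TaqMan qRT-PCR, normalized to three housekeeping genes and fitted bidirectionally against 0.5% DMSO baseline. Human HepaRG cells received test chemicals for 48 h, top concentration 100 uM, half-log dilutions.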

Read-out in experiment [16]: Cytochrome P450 2C19 (Homo sapiens) (UniProt P33261)
Kind of experiment: LTEA_HepaRG_CYP2C19: Life Technologies and Expression Analysis (LTEA) Assay for CYP2C19 using HepaRG (AID 2283482). The gist of the method:
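HepaRG, 48 h chemical exposure, 8-pt half-log series from 100 uM in 0.5% DMSO, duplicates. Readout: CYP2C19 mRNA by TaqMan qRT-PCR, housekeeping-normalized. Bidirectional fit vs DMSO baseline; phenobarbital 1mM as induction control.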

Read-out in another experiment: CYP2C8 (gene 1558)
As to the kind of experiment: LTEA_HepaRG_CYP2C8: Life Technologies and Expression Analysis (LTEA) Assay for CYP2C8 using HepaRG (AID 2283483). The gist of the method: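 CYP2C8 mRNA induction or loss, by qRT-PCR normalized to ACTB/GAPDH/POLR2A, is read in HepaRG cells after 48 h treatment. Concentrations run from 100 uM down in half-log dilutions, with 0.5% DMSO as vehicle and baseline.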

Read-out in another experiment: CYP2C9 (gene 1559)
Kind of experiment: LTEA_HepaRG_CYP2C9: Life Technologies and Expression Analysis (LTEA) Assay for CYP2C9 using HepaRG (AID 2283484). An outline of the steps:
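Cells plated 48 h, switched to serum-free induction medium, then treated in duplicate for 48 h at eight concentrations (max 100 uM, 0.5% DMSO). RNA then analysed by qRT-PCR for CYP2C9; curves fitted in both directions relative to DMSO.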

Chain of Broad substrate specificity ATP-binding cassette transporter ABCG2 (Homo sapiens) (Q9UNQ0 whole entry, looked up): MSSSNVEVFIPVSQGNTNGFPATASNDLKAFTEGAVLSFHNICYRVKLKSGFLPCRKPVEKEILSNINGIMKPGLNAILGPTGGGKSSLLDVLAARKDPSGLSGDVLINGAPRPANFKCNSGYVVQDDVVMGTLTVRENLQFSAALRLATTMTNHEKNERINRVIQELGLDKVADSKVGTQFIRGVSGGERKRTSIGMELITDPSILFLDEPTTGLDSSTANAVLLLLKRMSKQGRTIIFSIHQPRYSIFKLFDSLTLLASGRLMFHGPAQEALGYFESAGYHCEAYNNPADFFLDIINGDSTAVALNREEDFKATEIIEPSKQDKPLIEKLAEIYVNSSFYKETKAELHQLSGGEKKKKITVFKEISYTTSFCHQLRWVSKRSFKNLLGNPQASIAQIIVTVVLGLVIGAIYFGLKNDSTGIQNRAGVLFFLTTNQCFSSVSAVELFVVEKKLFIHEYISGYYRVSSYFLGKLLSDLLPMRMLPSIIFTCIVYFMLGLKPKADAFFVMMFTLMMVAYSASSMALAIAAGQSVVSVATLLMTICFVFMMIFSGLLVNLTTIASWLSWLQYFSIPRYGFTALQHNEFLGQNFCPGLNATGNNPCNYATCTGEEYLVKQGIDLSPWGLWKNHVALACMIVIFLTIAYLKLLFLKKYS
Chain of Caspase-3 (Homo sapiens) (P42574 whole entry, looked up): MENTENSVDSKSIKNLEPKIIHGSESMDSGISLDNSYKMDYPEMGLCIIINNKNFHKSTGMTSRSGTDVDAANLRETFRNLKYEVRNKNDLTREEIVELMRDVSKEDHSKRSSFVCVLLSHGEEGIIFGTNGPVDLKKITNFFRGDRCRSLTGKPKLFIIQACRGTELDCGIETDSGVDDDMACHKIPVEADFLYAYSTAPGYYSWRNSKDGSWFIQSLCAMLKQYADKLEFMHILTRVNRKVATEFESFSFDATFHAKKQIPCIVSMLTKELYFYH
Chain of Apoptosis regulator Bcl-2 (Homo sapiens) (P10415 whole entry, looked up): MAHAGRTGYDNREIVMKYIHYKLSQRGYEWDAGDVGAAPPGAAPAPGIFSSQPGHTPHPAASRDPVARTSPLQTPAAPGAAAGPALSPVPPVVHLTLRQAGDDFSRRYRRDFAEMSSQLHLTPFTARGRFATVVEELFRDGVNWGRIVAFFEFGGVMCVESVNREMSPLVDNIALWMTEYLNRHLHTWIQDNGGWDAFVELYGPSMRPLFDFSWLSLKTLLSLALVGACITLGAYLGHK
Chain of Cytochrome P450 2C19 (Homo sapiens) (P33261 whole entry, looked up): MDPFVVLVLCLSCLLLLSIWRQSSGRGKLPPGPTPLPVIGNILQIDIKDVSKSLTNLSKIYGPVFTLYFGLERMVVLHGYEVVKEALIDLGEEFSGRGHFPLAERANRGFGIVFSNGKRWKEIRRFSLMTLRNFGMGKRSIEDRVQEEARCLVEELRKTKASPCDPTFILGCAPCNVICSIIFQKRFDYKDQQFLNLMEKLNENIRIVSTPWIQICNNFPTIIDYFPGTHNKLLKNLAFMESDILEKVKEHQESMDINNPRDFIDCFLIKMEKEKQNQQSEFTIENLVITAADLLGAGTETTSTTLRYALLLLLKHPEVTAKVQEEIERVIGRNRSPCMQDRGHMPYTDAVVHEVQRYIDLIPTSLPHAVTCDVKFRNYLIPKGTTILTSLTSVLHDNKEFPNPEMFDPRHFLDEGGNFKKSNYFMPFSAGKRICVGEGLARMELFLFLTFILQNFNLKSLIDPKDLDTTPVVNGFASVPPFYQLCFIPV

Take `CCC(C)=NO`: the result in experiment [1], in experiment [2], in [3], in experiment [4], in experiment [5] and in [6] was inactive. For the same molecule, the call (in experiment [7]; in experiment [8]; with BCL2L11 (gene 10018); in [9]; in experiment [10]; in experiment [11]) was inactive. For the same molecule, the call (in the experiment with Caspase-3 (Homo sapiens); in experiment [12]; in experiment [14]; in [15]; in experiment [16]; with CYP2C8 (gene 1558)) was inactive. Further, in the experiment with CYP2C9 (gene 1559), the molecule was called inactive. Besides, the half-maximal activity concentration (AC50) in experiment [13] is 49.8 µM (active).

By AC50 is commonly meant the concentration at which the activity in the assay is half-maximal.
